Compounds without any hit were thinned out: in the full panel of roughly 83,000, 20% have a hit.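 Each cell line was grown in a 96-well plate and treated with one concentration of compound for 48 hours. Values below 10 were considered active.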 Values without a mark were called inactive. The source made the active and inactive calls.

Among the data in PubChem BioAssay (NCI) are growth values, retold here.

Common to all, as to assay: NCI-60 one-dose screen, 48 h (100 = growth as untreated, 0 = no growth, -100 = all killed)
Settings in all cases: 10 µM unless noted

The subject of assay [1] is SR leukemia.
In assay [2] the test system is RPMI-8226 leukemia.
Assay [3] concerns OVCAR-8 ovarian.
Assay [4] has as its system OVCAR-5 ovarian.
In assay [5] the test system is OVCAR-4 ovarian.
Assay [6] has as its system SK-OV-3 ovarian.
Assay [7] has as its system IGROV1 ovarian.
Assay [8] deals with OVCAR-3 ovarian.
The test system of assay [9] is HS 578T breast.
The test system of assay [10] is NCI/ADR-RES ovarian.

`N#CC1=C(N)Oc2c(ccc3ccccc23)C1c1ccccc1` (stereo unspecified): the growth in assay [1] was 15.2%; in assay [2] it was 8.06% (active); in assay [3], 7.27% (active); in assay [4] it was 33.8%; in assay [5], 50.3%; in assay [6] it was 12.7%. The growth was 27.2% in [7], -2.34% (active) in assay [8], 28.8% in assay [9] and 2.65% (active) in assay [10].

`CCCCC1=C(P(=O)(O)O)N[C@H](C(=O)O)CS1`: the growth in assay [1] was 96.4%; in assay [2] it was 99.7%; in assay [3], 95.5%; in assay [4], 94.4%; in [5], 91.3%; in [6] it was 80.7%. The growth in assay [7] is 94.3%; in [8], 106%; in [9], 109%; in [10] it was 108%.

With `CN1C(=O)/C(=C\c2c(Cl)cccc2Cl)c2ccccc21`, the growth in assay [1] was 34.3%; in assay [2], 84.2%; in assay [3], 94.1%; in [4], 98.6%; in assay [5] it was 87.9%; in assay [6], 99.2%. In addition, the growth is 92.1% in [7], 95.4% in assay [8], 81.7% in assay [9] and 80.1% in assay [10].

For the compound `COC(=O)c1c2c(c(C)[n+]([O-])c1C)C(=O)C(NCc1cccc(OC)c1)=CC2=O`, the growth in [1] is 17.6%; in [2], 33.1%; in [3] it was -4.96% (active); in assay [4], 67.6%; in assay [5], -28.6% (active); in [6] it was 89.6%. The growth in [7] is 12.3%; in assay [8], -12.1% (active); in [9], 82.7%; in [10] it was 8.5% (active).

`O=C(/C=C/c1cccc(Cl)c1)c1ccc(Nc2nc(Nc3ccc(F)cc3)nc(Nc3ccc(Cl)cc3)n2)cc1`: the growth in assay [1] was 75.6%; in [2] it was 5.94% (active); in assay [3], 92.8%; in assay [4], 98%; in assay [5], 111%; in [6], 131%. For the same compound, the growth in assay [7] was 113%; in assay [8] it was 130%; in assay [9] it was 110%; in assay [10], 100%.

Take `COc1cc(OC)c(NC(=O)c2cc3ccccc3cc2O)cc1Cl`: the growth was 82.6% in assay [1]; 7.51% (active) in assay [2]; 41.5% in [3]; 89% in assay [4]; 41.4% in assay [5]; 71.6% in assay [6]. The growth in [7] is 1.6% (active); in assay [8] it was 2.27% (active); in [9], 31.1%; in assay [10], 14.1%.

As for `COc1ccc2c(c1OC)CO[C@@H]2[C@H]1c2c(cc3c(c2OC)OCO3)CCN1S(=O)(=O)c1cn(C)cn1`, the growth is 23.7% in assay [1]; 16.5% in assay [2]; 20.4% in assay [3]; 35.1% in [4]; 51.5% in assay [5]; 22.2% in assay [6]. Also, the growth in assay [7] is 24.7%; in assay [8], -35.3% (active); in [9] it was 15.5%; in assay [10], 3.64% (active).

As for `CCOC(=O)[C@@H]1CSC(CC)=C(C(=O)O)N1`, the growth in assay [1] was -11.1% (active); in [2], -32% (active); in assay [3], 101%; in assay [4], 107%; in [5] it was 117%; in assay [6], 69.1%. For the same compound, the growth is 109% in [7], 128% in [8], 109% in [9] and 113% in assay [10].

In the case of `O=C1C(=O)N(Cc2ccc(-c3ccccc3)cc2)c2ccc(OC(F)(F)F)cc21`, the growth in [1] was 2.04% (active); in [2] it was -5.6% (active); in assay [3] it was 23.6%; in [4] it was 37.3%; in [5], 36.3%; in assay [6], 98.1%. Moreover, the growth is 36% in [7], 24.7% in [8], 11.2% in assay [9] and 32.6% in [10].

Turning to `CCN1C(=S)N(c2ccccc2)C2C1NN=c1s/c(=C3\C(=O)N(C(C)C)c4ccccc43)c(=O)n12` (stereo unspecified), the growth was 46.2% in [1]; 97.4% in assay [2]; 54.1% in assay [3]; 93.9% in assay [4]; 1.68% (active) in assay [5]; 104% in [6]. Moreover, the growth in assay [7] is 71%; in assay [8] it was 84.2%; in [9] it was 54.8%; in assay [10], 64.1%.

For `CCn1cc(C(=O)NNC(=S)Nc2ccc(C)cc2)c(=O)c2ccc(C)nc21`, the growth in [1] is 104%; in [2], 98.9%; in assay [3], 95.6%; in [4], 107%; in [5] it was 102%; in assay [6], 106%. Moreover, the growth is 95.7% in [7], 103% in assay [8], 95.8% in assay [9] and 95.6% in assay [10].

Turning to `O=C(Nc1ccc(OS(=O)(=O)c2ccc(F)cc2)cc1)C1CCCCCC1`, the growth is 70.2% in assay [1]; 78% in assay [2]; 93.2% in assay [3]; 99.7% in assay [4]; 98.5% in assay [5]; 97.5% in [6]. Also, the growth is 118% in [7], 96.1% in [8], 82.4% in [9] and 82.1% in assay [10].

As for `O=C(/C=C(/C=C/c1ccc2[nH]ccc2c1)OB(F)F)/C=C/c1ccc2[nH]ccc2c1`, the growth in [1] was 2.78% (active); in [2] it was -31.2% (active); in assay [3], -29.9% (active); in assay [4] it was 15.4%; in assay [5], 2.28% (active); in [6], 13.6%. Besides, the figures for the growth in assay [7], in [8] and in assay [10] were 5.09% (active), -16.2% (active) and 14.3%, respectively.

Turning to `O=C1NC(=O)C(Cc2ccc(OCc3ccc(-c4ccc(Cl)cc4Cl)cc3)cc2)S1` (stereo unspecified), the growth in assay [1] is 29.3%; in [2], 38.5%; in [3], 42.6%; in [4] it was 80.6%; in assay [5], 47.4%; in assay [6] it was 61.8%. For the same compound, the growth in assay [8] was 65.7%; in [9], 65.1%; in [10], 22.7%.

With `CCOC(=O)C1=C(c2ccccc2)N=C2SC=C(c3ccc(Cl)cc3)N2C1c1ccc(Br)cc1` (stereo unspecified), the growth was 74.2% in [1]; 61.8% in assay [2]; 80.3% in assay [3]; 94.9% in assay [4]; 50.5% in assay [5]; 82.5% in assay [6]. Further, the growth in assay [7] is 74.5%; in assay [8], 67.4%; in assay [10], 83%.

For `C1CN(SSN2CCOCC2)CCO1`, the growth in assay [1] is 13.3% [100 µM]; in assay [2], 1.55% [100 µM] (active); in assay [3], -25.2% [100 µM] (active); in assay [4] it was 35.8% [100 µM]; in [5] it was -51.7% [100 µM] (active); in assay [6], 101% [100 µM]. The growth in assay [7] was 54.8% [100 µM]; in [8] it was -82.2% [100 µM] (active); in [10], 2.69% [100 µM] (active).

Turning to `COc1ccc2c(c1)c(-c1nc(-c3c[nH]c4ccncc34)cs1)cn2C`, the growth in assay [1] is -26% (active); in assay [2] it was -36.7% (active); in assay [3], -52.2% (active); in [4], -72.9% (active); in [5] it was -71.4% (active); in [6], 106%. Besides, the growth was -90.5% (active) in assay [8], -48.3% (active) in [9] and -52.8% (active) in assay [10].

Regarding `COCCn1cc(-c2nc(-c3cc4cccnc4[nH]3)cs2)c2cc(OC)ccc21`, the growth in assay [1] was 2.96% (active); in [2], 27.1%; in assay [3], 25.3%; in [4], 26.3%; in [5], 15.6%; in [6], 21%. The growth in assay [7] is 24.5%; in assay [8], 27.6%; in assay [10], 28.5%.

Turning to `O=C(/C=C/c1cccs1)Nc1ncc(Cc2ccccc2F)s1`, the growth in assay [1] was 26.1%; in assay [2] it was 23.7%; in [3], 29.8%; in [4], 34.5%; in [5], 48%; in [6] it was 27.5%. Further, the growth is 35.4% in assay [7], -6.37% (active) in [8] and 11.6% in [10].

Take `Cc1cc(S(=O)(=O)/N=C(\N)n2nc(C)c(C)c2C)c(SCc2ccccc2)cc1Cl`: the growth is 65.8% in [1]; 26.5% in [2]; 72.8% in assay [3]; 90% in assay [4]; 63.3% in assay [5]; 106% in [6]. For the same compound, the growth in [7] was -20.8% (active); in assay [8] it was 81%; in assay [10] it was 57.4%.

Regarding `COCCNC(=O)Nc1ccc2nc(-c3cccs3)c(-c3cccs3)nc2c1`, the growth in assay [1] was 67%; in [2], 92.1%; in assay [3] it was 93.4%; in [4], 87.9%; in assay [5], 98.2%; in [6] it was 98.8%. Besides, the results for the growth in [7], in [8] and in [10] were 89%, 106% and 90.1%, respectively.

For the compound `O=C(CN1CCCCC1)Nc1nc(-c2cc3ccccc3oc2=O)cs1`, the growth in assay [1] was 89.5%; in assay [2], 106%; in assay [3] it was 98.3%; in [4], 104%; in [5], 95.3%; in assay [6] it was 119%. The results for the growth in assay [8], in assay [9] and in assay [10] were 111%, 93.3% and 101%, respectively.

Turning to `COc1cc(-c2nccc3[nH]c(-c4ccc5cc[nH]c5c4)nc23)cc(OC)c1OC`, the growth in [1] was -4.95% (active); in [2], -43% (active); in assay [3], 12.4%; in [4], 41.5%; in assay [5], 39.3%; in [6], 1.3% (active). Besides, the growth is 29.5% in assay [7], 2.2% (active) in assay [8] and 12.7% in assay [10].

Consider `CN(C)CC1CCC(CN(C)C)C1=O` (stereo unspecified), for which the growth in assay [1] is 59.7%; in assay [2] it was 62.2%; in assay [3], 105%; in [4] it was 122%; in assay [5] it was 115%; in [6], 105%. For the same compound, the growth in assay [7] is 115%; in [8], 132%; in assay [9] it was 105%; in assay [10], 117%.

`Cc1[nH]c(=O)[nH]c(=O)c1Br`: the growth in assay [1] is 77.6%; in [2], 111%; in assay [3] it was 95.2%; in assay [4] it was 114%; in assay [5] it was 117%; in assay [6], 115%. The growth in assay [7] is 147%; in assay [8], 124%; in assay [10] it was 97.8%.

`N#Cc1nc(-c2ccc(F)cc2)oc1S(=O)(=O)N1CCCCC1`: the growth was 1.55% (active) in [1]; 49.4% in [2]; 58.3% in [3]; 95.9% in assay [4]; 57.4% in assay [5]; 104% in assay [6]. Also, the growth was 59.6% in [7], -54.5% (active) in assay [8] and 97.7% in assay [10].

With `O=c1[nH]c(-c2ccccc2)nc2sc3cc(O)ccc3c12`, the growth in assay [1] is 54.2%; in assay [2] it was 82.3%; in assay [3] it was 100%; in assay [4], 115%; in assay [5] it was 80%; in assay [6] it was 97.9%. The growth in assay [7] was 74.1%; in assay [8], 93.4%; in [10] it was 95.5%.

For the compound `Nc1c(C(=O)Nc2ccccc2F)sc2nc3c(cc12)CCCC3`, the growth was 13.3% in assay [1]; 28% in [2]; 40.7% in assay [3]; 74.7% in [4]; 54% in [5]; 26.6% in assay [6]. Also, the growth is 58.9% in assay [7], 4.6% (active) in assay [8], 48.9% in [9] and 24.7% in [10].
